# Shown are actives, neighbours in structure and some others; about 2.9% of the full set was active somewhere.
# Peg3 promoter: reduces Peg3 promoter-driven luciferase expression in HeLa. HeLa PEG-Prom luciferase reporter, luminescence, overnight. inhibition, % at 20 µM. AID 588405. actives 1.7% (n = 360,000);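 active means inhibition of at least 50% at 20 µM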
# HIF-2a inh: HIF-2a inhibition. 786-0 RCC cells HIF-2a reporter, luciferase luminescence, overnight. inhibition, % at 18.8 µM. actives 0.72% (n = 360,000);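 active means inhibition of the luminescence signal of 40% or more relative to plate controls, in a single-dose primary screen at 18.75 µM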
# CF NFkB inh: inhibitors of cystic fibrosis induced NF-kB; AID 588850; actives 0.86% (n = 360,000); KKLEB NF-kB-GFP reporter, PAF-induced, GFP fluorescence overnight; inhibition, % at 5 µM;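 active means at least 50% inhibition at 5 µM, scaled per plate between neutral and stimulator controls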;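 further: PAF is a Pseudomonas aeruginosa culture filtrate used as stimulus; plate controls were PAF-stimulated DMSO wells for no effect and unstimulated DMSO wells for full effect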
# KKLEB cytotox: reduces viability of KKLEB cystic fibrosis airway cells. actives 0.36% (n = 360,000). activity change (cytotoxicity), % at 5 µM. KKLEB CF airway cells viability, ATPlite luminescence, overnight; stronger effect = lower value; cells stimulated with P. aeruginosa culture filtrate;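 active means corrected activity change at or below -50% at 5 µM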
# EBV LMP1 NFkB: inhibitors of Epstein-Barr LMP1-induced NF-kappaB reporter. LMP1-induced NF-kappaB luciferase reporter cells, luminescence. inhibition, % at 12.5 µM. actives 0.69% (n = 350,000); in the data active means inhibition above about 41%;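 further: 0% = neutral control wells and 100% = reference inhibitor control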
# Shn3 3UTR inh: inhibitors of Schnurri-3 3'UTR reporter in osteoblasts; Clone20 osteoblast Shn3 3'UTR firefly luciferase, 24 h; actives 0.52% (n = 360,000); inhibition, % at 12.5 µM;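 active means mean inhibition of at least 75% with every replicate also reaching 75%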;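 further: 0% = median of neutral control wells and 100% = pilot-screen positive control compound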
# CF NFkB conf: confirmation of cystic fibrosis induced NF-kB inhibitors. shares compounds with CF NFkB inh. KKLEB CF airway cells, PAF-induced NF-kB-GFP fluorescence, overnight. inhibition, % at 5 µM. actives 64% (n = 1,300). AID 602472; in the data active means inhibition above about 40%;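 further: stimulus PAF is a Pseudomonas aeruginosa filtrate and not platelet activating factor; plate controls were DMSO wells with stimulus for no effect and unstimulated DMSO wells for full effect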
# Active calls of the source: *; i = inactive; . = no result given.
SMILES,Peg3 promoter,HIF-2a inh,CF NFkB inh,KKLEB cytotox,EBV LMP1 NFkB,Shn3 3UTR inh,CF NFkB conf
CN(C(=O)COc1ccccc1C(=O)NCCOc1ccccc1)c1ccccc1,106*,-10,57*,-26,13,94*,23
CN1C2C=CC(=O)C1C1C(=O)N(c3ccccc3)C(=O)C12 (stereo unspecified),38,22,62*,-6,.,-9,35
CCn1c(C)nc2cc(C(=O)N/N=C/c3ccccc3)ccc21,-187,-231,-4,11,-16,-79,.
O=C(Cc1ccccc1Cl)Nc1cccnc1,9,15,29,-18,0,8,.
Nc1ccc(C(=O)OCC(=O)Nc2cc([N+](=O)[O-])ccc2F)cc1,8,1,1,8,7,12,.
CC(c1nccs1)N(C)C(=O)CCc1nnc(-c2ccc(-c3ccccc3)cc2)o1 (stereo unspecified),-72,10,-5,-8,14,4,.
CC(C)c1nc2n[nH]c(N)c2c2c1CCCC2,-7,16,50*,-8,14,-4,32
c1ccc(-c2sc3ccccc3c2-c2ccc(OCCN3CCCC3)cc2)cc1,93*,0,52*,-42,-12,-3,-5
C[C@@H]1CN([C@H](C)CO)C(=O)c2cc(NC(=O)Nc3ccc(C(F)(F)F)cc3)ccc2O[C@H]1CN(C)S(=O)(=O)c1ccccc1,12,22,57*,14,5,8,57*
CCN1CCc2nc3ccccc3c(C(=O)Nc3ccc(C#N)cc3)c2C1,9,6,-45,2,3,-16,.
CC(C)(CO)CNc1ccn2nccc2n1,-2,16,53*,1,.,19,60*
COc1ccc(Cc2nc(-c3cccs3)no2)cc1,-233,-219,-4,0,-23,-47,.
CCNc1nc(NC(C)CC)nc(ON=C(C)C)n1 (stereo unspecified),10,15,7,-1,1,-7,.
Cc1cccc(NC(=O)c2nc[nH]c2C(=O)N2CCN(C(=O)OC(C)(C)C)CC2)c1,16,-3,-28,6,12,-15,.
OCC1OC(n2nc3ccccc3n2)C(O)C(O)C1O (stereo unspecified),-4,9,-2,0,-3,8,.
O=C(Nc1sc2c(c1C(=O)O)CCCC2)c1ccccc1Cl,-4,-52,9,-5,-1,-9,.
CC(C)c1nc(NCCO)c(C#N)c2c1CCCC2,10,36,71*,-10,31,9,55*
CCc1cc(-c2[nH]ncc2-c2ccc(OC)cc2)c(O)cc1O,55*,31,76*,3,10,1,81*
CC(C)C[C@H]1CN([C@@H](CC(C)C)CN2CCC[C@H]2CN2C(=O)C(=O)NC[C@@H]2Cc2ccc(O)cc2)C(=O)C(=O)N1CC1CCCCCC1,.,1,.,.,.,.,.
CCC/C=C/c1ccc(CN2C(C(C)C)C(=O)N(Cc3cn(Cc4ccco4)nn3)CCS2(=O)=O)cc1 (stereo unspecified),21,-35,52*,8,-1,3,45*
CCOc1ccccc1NC(=O)c1ccc(C(=O)Nc2ccccc2OCC)nc1,12,10,4,2,-16,23,.
CCN1CCc2c(sc(NC(=O)c3ccc(S(=O)(=O)N4CCOCC4)cc3)c2C(N)=O)C1,5,12,-42,3,-5,3,.
COc1cccc(C(=O)N2C(C(C)C)COc3cc(Br)ccc3S2(=O)=O)c1 (stereo unspecified),41,-34,50*,27,7,-11,55*
CC(C)c1nc(Cl)c(C#N)c2c1CCCC2,-44,6,55*,-4,6,12,77*
Cc1ccc(S(=O)(=O)N2CCN(C(=O)CCc3nc4ccccc4c(=O)[nH]3)CC2)c(C)c1,0,17,3,-20,-13,3,.
Cc1cccc(N(C(=O)CNC(=O)c2ccco2)C(C(=O)NC2CCCC2)c2cccnc2)c1C (stereo unspecified),4,8,-6,4,7,7,.
Cc1cccc(C(=O)N2[C@@H](C(C)C)COc3cc(Br)ccc3S2(=O)=O)c1,57*,-46,61*,8,11,-18,59*
COCC(=O)N(C)c1nnc(-c2ccc([N+](=O)[O-])cc2)s1,-112,-93,-23,5,4,-11,.
